Results filed as inconclusive are left out. Values without a mark were called inactive. The source made the active and inactive calls. The call rests on the fitted dose curve; in most records, active means well fitted inhibition curve with a large enough effect; inconclusive means small, poorly fitted or top-dose-only effect; inactive means flat fitted curve, though single readings scatter.
The compounds below were run against Ubiquitin carboxyl-terminal hydrolase 1 (Homo sapiens) (UniProt O94782) (assay: Inhibitors of USP1/UAF1: Pilot qHTS (AID 504865;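 further: rhodamine fluorescence freed from ubiquitin-rhodamine substrate followed over time; top concentration of the series differs between compounds; on the % scale 0 is the no-effect control and ±100 the full control effect; nearly all actives have a fitted effect of over 35% in size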)). Details: purified USP1/UAF1, Ub-rhodamine cleavage fluorescence; series mostly up to 114 µM; activity change, negative = inhibition: at the top concentration.
Summary of the method: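 Deubiquitinase activity followed as kinetic rhodamine fluorescence release from 150 nM Ub-Rho. 1 nM USP1/UAF1 with compound, after 15 min room-temperature preincubation, in HEPES pH 7.8 buffer containing TCEP, EDTA, BSA and Tween-20.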

Chain of Ubiquitin carboxyl-terminal hydrolase 1 (Homo sapiens) (O94782 whole entry, looked up): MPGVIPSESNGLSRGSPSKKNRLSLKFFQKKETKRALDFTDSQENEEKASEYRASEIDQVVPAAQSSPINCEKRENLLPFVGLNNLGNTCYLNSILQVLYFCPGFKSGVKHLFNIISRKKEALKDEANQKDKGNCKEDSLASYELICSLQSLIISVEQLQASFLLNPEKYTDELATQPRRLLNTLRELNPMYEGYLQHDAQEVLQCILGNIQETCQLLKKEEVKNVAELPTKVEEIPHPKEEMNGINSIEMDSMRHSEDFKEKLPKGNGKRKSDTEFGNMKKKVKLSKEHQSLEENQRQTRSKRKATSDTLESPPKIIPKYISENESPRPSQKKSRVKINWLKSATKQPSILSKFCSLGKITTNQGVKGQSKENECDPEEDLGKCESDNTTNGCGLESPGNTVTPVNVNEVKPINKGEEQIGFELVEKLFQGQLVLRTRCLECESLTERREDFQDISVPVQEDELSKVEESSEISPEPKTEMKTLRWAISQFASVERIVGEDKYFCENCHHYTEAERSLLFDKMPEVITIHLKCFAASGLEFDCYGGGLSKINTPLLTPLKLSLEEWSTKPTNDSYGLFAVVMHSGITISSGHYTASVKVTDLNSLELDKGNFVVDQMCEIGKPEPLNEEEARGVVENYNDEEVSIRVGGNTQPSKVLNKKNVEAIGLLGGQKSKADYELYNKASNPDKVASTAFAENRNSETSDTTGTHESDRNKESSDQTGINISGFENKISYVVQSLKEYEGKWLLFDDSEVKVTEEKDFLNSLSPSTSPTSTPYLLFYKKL

Which “activity change, negative = inhibition” value does the source give for `Cc1cc(C)cc(C(=O)OC2CC3CCC(C2)N3C)c1` (stereo unspecified) here?
Its value is -13.5%.

`CCCN1CCCC2Cc3nc(N)ncc3CC21` (stereo unspecified) was tested. Which “activity change, negative = inhibition” value did it give?
Its value is -2.52%.

`COc1ccc2c3c1O[C@H]1[C@@H](O)C=C[C@H]4C(C2)NCCC341` (stereo partly specified) was tested. Which “activity change, negative = inhibition” value did it give?
Its value is -5.5%.

`CCCCCC(O)C1C(=O)OC(C)C(O)\C=C/C=C\C=C/C=C\C=C(\C)C(O)C(O)C(O)CC(O)CC(O)CC(O)CC(O)CC1O` (stereo unspecified) was tested. Which “activity change, negative = inhibition” value did it give?
The value was -6.12%.

Each compound was assayed against Luciferin 4-monooxygenase (Photinus pyralis) (UniProt P08659) (assay: Biochemical firefly luciferase enzyme assay for NPC (AID 624030;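 further: purified P. pyralis luciferase at 10 nM with luciferin and ATP substrate; 0% = DMSO and -100% = full luciferase inhibition by PTC124 control; nearly all actives have a fitted effect of over 70% in size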)). Details: purified P. pyralis luciferase, luminescence, 5 min; series mostly up to 58.6 µM; activity change, negative = inhibition: at the top concentration.
Summary of the method: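 Counter-screen for direct inhibition of the luciferase enzyme by approved-drug library compounds, run at 10 nM enzyme in 50 mM Tris acetate (final). Luminescence was read within 5 min of enzyme-buffer addition and normalized to PTC124 versus DMSO (0%).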

Chain of Luciferin 4-monooxygenase (Photinus pyralis) (P08659 whole entry, looked up): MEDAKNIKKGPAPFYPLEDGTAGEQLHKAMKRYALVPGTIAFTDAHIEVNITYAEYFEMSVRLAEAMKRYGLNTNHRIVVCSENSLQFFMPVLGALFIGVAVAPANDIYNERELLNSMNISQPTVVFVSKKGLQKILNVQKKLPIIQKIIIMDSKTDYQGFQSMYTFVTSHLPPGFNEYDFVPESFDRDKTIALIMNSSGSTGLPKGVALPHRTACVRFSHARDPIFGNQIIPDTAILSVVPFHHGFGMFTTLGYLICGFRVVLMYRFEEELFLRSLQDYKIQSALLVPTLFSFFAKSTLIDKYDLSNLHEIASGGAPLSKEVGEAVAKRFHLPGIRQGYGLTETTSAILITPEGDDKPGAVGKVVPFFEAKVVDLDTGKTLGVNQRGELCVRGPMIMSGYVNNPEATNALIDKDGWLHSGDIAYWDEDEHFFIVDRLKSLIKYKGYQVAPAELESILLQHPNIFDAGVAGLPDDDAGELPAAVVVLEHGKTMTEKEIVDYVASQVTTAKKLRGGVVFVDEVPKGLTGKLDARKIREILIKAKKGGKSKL

How did the “activity change, negative = inhibition” value turn out when `C[C@H](N)Cc1ccccc1` was run?
Its value is 3.25%.

For `C[C@]12C=CC(=O)C=C1CC[C@@H]1C2CC[C@]2(C)OC(=O)CCC12` (stereo partly specified), which “activity change, negative = inhibition” value is on record?
Its value is 1.89%.

How did the “activity change, negative = inhibition” value turn out when `OCC(O)[C@H]1O[C@@H]2O[C@H](C(Cl)(Cl)Cl)O[C@@H]2[C@H]1O` (stereo partly specified) was run?
The value was 0.671%.

With `CC1(C)[C@@H](C=C(Cl)Cl)[C@@H]1C(=O)OCc1c(F)c(F)cc(F)c1F` as the compound, how does the “activity change, negative = inhibition” value read?
The value was 0.283%.

`CC1(C)S[C@@H]2[C@H](N)C(=O)N2C1C(=O)O` (stereo partly specified) was tested. Which “activity change, negative = inhibition” value did it give?
Its value is 4.14% [at 24.9 µM].

With `C=C1Nc2ccccc2C(=O)N1c1ccccc1C` as the compound, how does the “activity change, negative = inhibition” value read?
Its value is 0.48%.

For `CC1OC(O[C@H]2C[C@@H](O)[C@]3(CO)[C@@H]4C(CC[C@]3(O)C2)[C@@]2(O)CC[C@H](C3=CC(=O)OC3)[C@@]2(C)C[C@H]4O)C(O)C(O)C1O` (stereo partly specified), which “activity change, negative = inhibition” value is on record?
Its value is 0.575%.

For `O=[N+]([O-])OC1CO[C@H]2C(O[N+](=O)[O-])COC12` (stereo partly specified), which “activity change, negative = inhibition” value is on record?
Its value is -0.635%.

Which “activity change, negative = inhibition” value does the source give for `CCOC(=O)/C=C(C)/C=C/CC(C)CCCC(C)C` (stereo unspecified) here?
The value was -0.363%.

`[S]=[Sb][S][Sb]=[S]` was tested. Which “activity change, negative = inhibition” value did it give?
Its value is -6.18%.

`CN1C2CCC1C(C(=O)O)C(OC(=O)c1ccccc1)C2` (stereo unspecified) was tested. Which Potency did it give?
Its Potency is “inactive”.

For `C[C@@H]1CC[C@H]2[C@@H](C)C(=O)O[C@@H]3OC4(C)CC[C@@H]1C32OO4` (stereo partly specified), which “activity change, negative = inhibition” value is on record?
The value was 1.15%.

How did the “activity change, negative = inhibition” value turn out when `Cc1ccc2c(c1)[C@@H]1CN(C)CC[C@H]1N2` was run?
Its value is 0.462%.

With `Nc1nc(O)c(-c2ccccc2)o1` as the compound, how does the “activity change, negative = inhibition” value read?
The value was 1.01%.

For `C=CC[N+]1(C)CCC23c4c5ccc(O)c4O[C@H]2C(=O)CC[C@@]3(O)C1C5` (stereo partly specified), which “activity change, negative = inhibition” value is on record?
The value was -22.1%.

With `OC[C@@H](O)[C@H]1O[C@@H]2OC(C(Cl)(Cl)Cl)O[C@H]2[C@H]1O` (stereo partly specified) as the compound, how does the “activity change, negative = inhibition” value read?
The value was -0.837%.

How did the “activity change, negative = inhibition” value turn out when `CCCCCCC(=O)O[C@H]1CC[C@H]2[C@@H]3CCC4CC(=O)C=C(C)[C@]4(C)[C@H]3CC[C@]12C` (stereo partly specified) was run?
Its value is -0.0982%.

Which “activity change, negative = inhibition” value does the source give for `Cc1cc(C)cc(C(=O)OC2CC3CCC(C2)N3C)c1` (stereo unspecified) here?
Its value is 3.5%.

How did the “activity change, negative = inhibition” value turn out when `CCCN1CCCC2Cc3nc(N)ncc3CC21` (stereo unspecified) was run?
Its value is 3.71%.

With `COc1ccc2c3c1O[C@H]1[C@@H](O)C=C[C@H]4C(C2)NCCC341` (stereo partly specified) as the compound, how does the “activity change, negative = inhibition” value read?
The value was 0.511%.

For `CCCCCC(O)C1C(=O)OC(C)C(O)\C=C/C=C\C=C/C=C\C=C(\C)C(O)C(O)C(O)CC(O)CC(O)CC(O)CC(O)CC1O` (stereo unspecified), which Potency is on record?
The Potency was “inactive”.

For `CCCCCc1cc(O)c2c(c1)OC(C)(C)C1CC=C(C)CC21` (stereo unspecified), which “activity change, negative = inhibition” value is on record?
Its value is 1.1%.
